ELG1 genotoxic: genotoxicity induction in ELG1-luciferase HEK293T cells; AID 504466; 330,000 tested, 1.3% active; HEK293T ELG1-luciferase reporter, luminescence, 16 h; Potency, µM (doses to about 46 µM), inactives show at the highest dose activity change, positive = activation, hits mostly activators; note: % of control where 0% means no effect; nearly all actives have a fitted effect of over 60% in size
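After overnight (16 hr) compound treatment at 37 °C, ELG1-luciferase HEK293T cells were lysed with ONE-Glo; luminescence quantified 30 min later at room temperature.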
Rab9 prom act: Rab9 promoter activation; Huh7 Rab9 promoter-luciferase reporter, luminescence, 24 h; Potency, µM (series often up to 9.22 µM), without a hit: at the highest dose activation, negative = inhibition, most hits filed as activators; 320,000 tested, 2.8% active; AID 485297; note: % of control where 0% means no effect; nearly all actives have a fitted effect of over 60% in size
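Promoter activation is measured as luciferase luminescence in Huh7 cells stably transfected with a Rab9 promoter–luciferase construct, following 24 h compound exposure at 37 °C and 10 min reagent incubation at ambient temperature.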
FLuc modulator: counter-screen for miR-21 project: firefly luciferase inhibitors or activators; 360,000 tested, 6.9% active; purified FLuc, Km substrates, luminescence inhibition; Potency, µM (doses to about 57.5 µM), for inactives: at the top dose activity change, negative = inhibition, most hits filed as inhibitors;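 note: plate controls were vehicle for no effect and reference inhibitor for full effect; nearly all actives have a fitted effect of over 55% in size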
Target sequence (P08659 whole entry, looked up): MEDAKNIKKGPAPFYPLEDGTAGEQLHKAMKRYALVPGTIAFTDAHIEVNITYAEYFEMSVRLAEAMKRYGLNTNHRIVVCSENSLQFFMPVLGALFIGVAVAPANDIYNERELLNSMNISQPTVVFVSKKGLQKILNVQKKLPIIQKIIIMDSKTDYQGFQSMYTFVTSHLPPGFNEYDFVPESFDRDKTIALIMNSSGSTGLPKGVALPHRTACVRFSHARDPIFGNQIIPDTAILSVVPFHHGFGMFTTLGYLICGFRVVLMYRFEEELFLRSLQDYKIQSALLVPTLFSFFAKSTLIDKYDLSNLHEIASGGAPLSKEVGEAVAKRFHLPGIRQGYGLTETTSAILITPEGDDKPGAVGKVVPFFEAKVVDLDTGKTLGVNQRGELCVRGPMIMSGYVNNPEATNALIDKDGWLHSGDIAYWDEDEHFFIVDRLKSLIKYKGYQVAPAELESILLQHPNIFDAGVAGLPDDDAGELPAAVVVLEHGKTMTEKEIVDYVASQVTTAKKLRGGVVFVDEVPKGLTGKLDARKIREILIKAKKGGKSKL
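Purified P. pyralis luciferase, 10 nM final, with Km-level 10 uM D-luciferin and 10 uM ATP in 50 mM Tris acetate pH 7.5, 10 mM Mg acetate, 0.01% Tween-20, 0.05% BSA; 6-point qHTS titration about 60 µM downward; luminescence read.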
p53 reactivator: re-activators of mutant p53; H1299 p53-A138V BP100-luciferase reporter, luminescence, 24 h; Potency, µM (doses to about 92.2 µM), for the others: at the top dose activity change, positive = activation, most hits filed as activators; 320,000 tested, 0.063% active; note: % of control where 0% means no effect; nearly all actives have a fitted effect of over 45% in size
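H1299 (p53-null), stable ts p53-A138V + BP100-Luc; 1000 cells/well, Opti-MEM/10% FBS; cpd 4 pt, 1:5; 24 h, 37 deg C, 5% CO2; detection reagent 10 min RT; luminescence.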
SMN2 splice up: SMN2 splice variant enhancement; HEK293 SMN2-luciferase splicing reporter, luminescence, 30-36 h; Potency, µM (top dose mostly 46.1 µM), for the others: top-dose activity change, positive = activation, most hits filed as activators; 210,000 tested, 2.8% active; note: % of control where 0% means no effect; nearly all actives have a fitted effect of over 55% in size
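HEK293 cells carry an SMN2 minigene-luciferase reporter in which exon 7 inclusion puts luciferase in frame. Cells were seeded at 2000 cells/well, attached for 10-12 hours, then exposed to compounds for 30-36 hours at 37C before ONE-Glo luminescence.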
NPC1 prom act: NPC1 promoter activation; Potency, µM (series often up to 9.22 µM), inactives show top-dose activation, hits mostly activators; 320,000 tested, 2.4% active; Huh7 NPC1 promoter luciferase reporter, 24 h; note: % of control where 0% means no effect; nearly all actives have a fitted effect of over 60% in size
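Readout is luciferase luminescence, reflecting NPC1 promoter activation in stably transfected Huh7 cells after 24 h compound exposure at 37 °C in reduced-serum medium with 10% FBS.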
* hit, by the source's call; u = inconclusive; x = no result given; [ ] = remark or other dose. Rows were chosen to be rich in hits. Some 7.3% of all compounds tested hit in one or more screens of this group. Calls come from the whole dose curve; as a rule, active = well fitted curve in the direction sought with a large enough effect; inconclusive = small, poorly fitted or top-dose-only effect, or another doubt; inactive = no such curve, though single readings can be large; an effect the other way counts as inactive or inconclusive. Potency is the fitted concentration of half-maximal effect.

SMILES | ELG1 genotoxic | Rab9 prom act | FLuc modulator | p53 reactivator | SMN2 splice up | NPC1 prom act
COc1ccc(C2=NN(C(=O)CSc3nc(=O)n4cccc(C)c4n3)C(c3ccc(C)cc3)C2)cc1 (configuration not stated) | u | -5.3% | 5.0% | -2.4% | x | -2.4%
Cc1ccc(Nc2cc(C)c(C#N)c3nc4ccccc4n23)cc1Cl | x | x | -0.2% | x | 4.5% | x
O=C(N/N=C/c1ccoc1)c1ccc(Cl)cc1 | 5.9% | 3.8% | u | 5.2% | x | 0.7%
CCOc1ccccc1NC(=O)Nc1nnc(N2CCCCCC2)s1 | x | x | 15.1µM* | x | x | x
Nc1nc(Cl)nc2c1ncn2[C@@H]1O[C@H](COP(=O)(O)OP(=O)(O)OP(=O)(O)O)[C@H](O)[C@H]1O | x | x | x | x | -10.2% | x
Cc1ccc(O)c(-c2cc3ccccc3[nH]2)c1 | 4.5% | 17.0% | 26.9µM* | u | 12.1% | 20.9%
COc1ccc(CNC(=O)CCn2cccn2)cc1 | x | x | 4.0% | x | x | x
O=C(C1=C[C@H](c2ccc(Br)cc2)C[C@H](OCCCCO)O1)N1CCOCC1 | 9.1% | 0.02µM* | -38.1% | 10.6% | x | 0.0251µM*
O=C(CN1C(=O)/C(=C\C=C\c2ccccc2)SC1=S)Nc1ccc(F)cc1 | 3.9% | 1.3% | -5.8% | -4.8% | 4.47µM* | 0.1%
CCOC(=O)Cn1c(=O)n(-c2ccccc2OC)c2nc(-c3ccc(C(C)C)cc3)nc(C(N)=O)c21 | x | x | -3.1% | x | x | x
COc1ccc2c(N)c(C(=O)NN)[nH]c2c1 | -5.8% | -2.6% | 16.9µM* | -0.9% | x | -1.6%
Cc1ccccc1Nc1nc(N)nc(COC(=O)c2ccc(O)cc2)n1 | 2.2% | 16.3% | -11.4% | 1.6% | 15.6% | -1.8%
COc1cc(-c2cc(OC)c3c(C)oc(C)c3c(=O)c2)ccc1OC(=O)c1cccc(Cl)c1 | x | x | -8.6% | x | x | x
CC1(C)SC2c3ccccc3C(=O)N2[C@@H]1C(=O)O (some centres not stated) | 0.7% | -13.1% | 3.0% | -0.4% | x | -0.6%
O=C(O)CCC(=O)OC[C@@H](NC(=O)C(Cl)Cl)C(O)c1ccc([N+](=O)[O-])cc1 (some centres not stated) | x | x | x | x | -23.3% | x
COCCNC(=O)CCC(=O)N1Cc2cccc(OC)c2Oc2ncccc21 | x | x | 0.9% | x | x | x
CCC(C)NC(=O)c1cc(-c2ccccc2O)on1 (configuration not stated) | u | u | u | u | -3.6% | 17.6%
Cc1ccc(C(=O)O/N=C(\N)c2cccnc2)cc1[N+](=O)[O-] | u | 1.9% | 12µM* | u | u | 9.6%
O=C(CSc1nnc(Nc2ccccc2)s1)NC1CCCC1 | -0.6% | x | x | 2.2% | x | x
CC(C)=CC(=O)Nc1nnc(C(C)C)s1 | u | 2.51µM* | 12µM* | 12.4% | 11.2µM* | 3.16µM*
CCOC(=O)c1cc2cc3ccccc3cc2[nH]1 | u | 2.51µM* | u | u | 3.16µM* | 2.24µM*
C=CCNC(=O)c1ccc2c3n(nc2c1)-c1ccccc1CO3 | u | u | 0.675µM* | 11.5% | x | 0.447µM*
O=C(N/N=C/c1ccncc1)c1cccs1 | u | 10.3% | u | -6.4% | x | 18.7%
COc1ccc(-c2cc3ncnc(Cl)c3s2)cc1 | u | u | 3.38µM* | u | x | 3.55µM*
CC(=O)NCCc1ccc(C(=O)COC(=O)c2cc(C)oc2C)cc1 | 0.0% | x | x | u | x | x
SMILES | ELG1 genotoxic | Rab9 prom act | FLuc modulator | p53 reactivator | SMN2 splice up | NPC1 prom act
Cn1cccc1-c1nc2ccc([N+](=O)[O-])cc2[nH]1 | u | 2.24µM* | 12µM* | u | x | 2.82µM*
COC(=O)COc1ccc2c(=O)c(-c3ccccc3)coc2c1 | -1.9% | 1.3% | 16.9µM* | -0.5% | x | 2.9%
CC1CCc2sc(C(=O)Nc3ccc(C(N)=O)cc3)cc2C1 (configuration not stated) | u | 25.0% | 2.39µM* | 2.6% | x | u
CN(C)c1ccc(/C=N/NC(=O)c2ccccc2)cc1 | u | 0.891µM* | 5.36µM* | -0.5% | 11.2µM* | 2.82µM*
COc1ccc(CCNC(=O)CCCCn2c(=O)c3ccccc3n(Cc3cccc(C)c3)c2=O)cc1OC | x | x | -3.6% | x | -4.8% | x
COc1ccc(Cl)cc1NC(=O)Nc1ccccc1C(N)=O | 5.6% | -3.2% | -3.0% | 0.5% | -19.0% | -5.8%
COc1cccc(C(=O)Nc2cccc(NC(=O)c3ccc(Cl)cc3Cl)c2)c1 | x | x | 7.57µM* | x | -8.5% | x
Cc1nc(NC(=O)c2cnccn2)ccc1Br | u | 2µM* | 8.49µM* | u | x | 2.82µM*
COc1ccc(NS(=O)(=O)c2cccc(NC(=O)COc3ccc(OC)cc3)c2)cc1 | -7.2% | -7.4% | 16.9µM* | -2.2% | x | 12.2%
COc1ccc2c(C)cc(N3CCOCC3)nc2c1 | 8.4% | 24.1% | u | 21.4% | 12.8% | 21.3%
CCN(C(=O)CN1CCN(S(=O)(=O)c2cc(Cl)ccc2Cl)CC1)c1c(N)n(Cc2ccccc2)c(=O)[nH]c1=O | -0.4% | -8.3% | -1.4% | -5.9% | 1.9% | 0.2%
O=C1OCCC1Sc1nnc(-c2ccco2)o1 (configuration not stated) | 2.1% | 7.4% | -1.8% | -3.8% | -1.4% | -0.4%
Cc1cc(C)cc(N=Cc2c(O)c3ccccc3oc2=O)c1 | 4.2% | 2.7% | -11.0% | 8.6% | -9.0% | -6.5%
O=C(N/N=C/c1c[nH]c2ccccc12)c1ccc(Cl)cc1 | 12.7% | u | 7.57µM* | u | x | u
Cc1cc(-c2ccc(Cl)cc2)n2nc(N)nc2n1 | u | 2.2% | 2.9%[2.3 µM] | -0.2% | x | -2.9%
COc1ccc(-c2cc(C(=O)NC3CCCC3)c3ccccc3n2)cc1 | -2.7% | 5.7% | 6.75µM* | x | x | 14.0%
O=C(O)CCCC(=O)Nc1cccc(-c2nc3ccccc3[nH]2)c1 | -0.5% | 1.2% | 12µM* | 20.6% | -3.0% | -1.7%
Clc1ccccc1OCc1nnc(-c2ccccc2Br)o1 | u | u | 12µM* | u | u | 3.55µM*
CC1CCN(C(=O)c2cc3ccccc3o2)CC1 | 13µM* | u | 19µM* | u | u | u
COCCOC(=O)c1ccccc1C(=O)OCCOC | x | x | x | x | -4.0% | x
COc1ccc(N2CCN(c3ncccc3-c3nc(-c4ccccc4C)no3)CC2)cc1 | x | x | 15.1µM* | x | x | x
C=CCNS(=O)(=O)c1ncnc2nc[nH]c12 | x | x | x | x | -1.7%[9.22 µM] | x
COc1cc(/C=C/c2nnc3c4ccccc4ncn23)cc(OC)c1OC | -6.0% | 22.8% | u | -0.2% | x | 8.5%
O=C(Nc1ccc(Cl)c(S(=O)(=O)N2CCOCC2)c1)c1ccc2c(c1)OCCO2 | -16.7% | 4.2% | 26.9µM* | 15.0% | -53.2% | -0.6%

High-throughput results (PubChem)
